Test results reported in PubChem BioAssay AID924 (National Center for Advancing Translational Sciences (NCATS), 2007).
Among all 130,000 compounds or so, about 1,200 (0.92%) were called active. Roughly 3% stayed inconclusive and do not appear here. The entries come from a sample that favours actives as a whole. Where a call stands in place of a potency, no number is given. Unmarked numbers belong to inactive results. The call rests on the fitted dose curve; in most records, active means well fitted cell-killing curve with a large enough effect; inconclusive means small, poorly fitted or top-dose-only effect; inactive means no such curve, though single readings can be large or run the other way.

Experiment: qHTS Screen for Compounds that Selectively Target Cancer Cells with p53 Mutations: Cytotoxicity of p53ts Cells at the Permissive Temperature; further: nearly all actives have a fitted effect of over 55% in size
Conditions: H1299-p53A138V at 32C, ATP luminescence viability, 24 h; series mostly up to 46.1 µM
Description: NIH Chemical Genomics Center [NCGC] NIH Molecular Libraries Screening Centers Network [MLSCN] MLSCN Grant: 1 X01 MH079844-01 Assay Submitter (PI): Dr. SUN, YI, University of Michigan NCGC Assay Overview: Synthetic Lethal Screen for Compounds to Kill Cancer Cells with p53 Mutation. Tumor suppressor gene p53 serves as a major cellular barrier against tumorigenesis. […] The goal of this screening is to identify small molecule probes that selectively kill cancer cells with mutations in p53. This screening was carried out using two lines of H1299 lung cancer cells. The H1299-p53 A138V line express a temperature sensitive p53 mutant (p53ts) in which the mutant p53 protein (A138V) is in the mutant confirmation when grown at 39C (the nonpermissive temperature) and in the wild type conformation when grown at 32C (the permissive temperature). A H1299-neo line (p53 null) grown at both 39C and 32C were used as counter-screens to filter out false positive associated with temperature shifting. The small molecular compounds that selectively target mutant p53-containing cancer cells were selected as candidate probes for further study. A cytotoxicity assay based on the measurement of ATP contents in cells was used in this screen. Concentration-responses of all the compounds in the library collection were determined in qHTS using the cell lines and temperature conditions as above.
NCGC Assay Protocol Summary: Both the H1299-p53A138V and H1299-neo cell lines were provided by Dr.Yi Sun, a PI at the University Michigan. The cells were maintained and cultured at 37C. The resuspended frozen cells were used to plate the cells in the 1536-well assay plates at a density of 600 cells per well in 5 ul medium. The assay plates with the cells were incubated at 37C for 16 to 30 hours before the experiments. The library compounds in DMSO solution were added to the cells in assay plates and incubated 24 hours at 39C (for mutant p53 conformation) or 32C (for normal p53 conformation as control). An ATP_lite assay kit (PerkinElmer) was used to determine the cell viability. Tomaxifen (100uM) was used as the positive control for cell killing. Data were normalized to the controls for basal activity (DMSO only) and 100% killing (100uM tamoxifen). AC50 values were determined from concentration-response data modeled with the standard Hill equation. P53 assay protocol: 1. Reagent; 5 uL H1299-p53A138V or H1299-neo cell cells/well 2. Time; overnight; 37C incubation 3. Compounds; 23 nL; 5.9 nM to 46 uM 4. Controls; 23 nL; Tamoxifen 100 uM 5. Time; 24 hr; 37C incubation 6. Reagent; 3 uL; ATP_Lite reagent 7. Time; 20 min; Room Temperature 8. Detection; Luminescence; Viewlux plate reader Keywords: p53, synthetic lethal, cancer, cell viability, cytotoxicity, H1299 cell line, luminescence, MLSMR, MLSCN, NIH Roadmap, qHTS, NCGC
Potency means the concentration at half of the fitted maximal effect.

Structure (SMILES)	Potency	activity change, negative = cytotoxicity
CN(C)C1C(=O)C(C(N)=O)=C(O)[C@@]2(O)C(=O)C3=C(O)c4c(O)cccc4[C@@](C)(O)C3C[C@@H]12 (stereo not given in full)	inactive	
CN(C)c1cccc(C(=O)Nc2nc3ccc(S(=O)(=O)NC(C)(C)C)cc3s2)c1	inactive	
CC(=O)c1c(O)c(C)c(O)c(Cc2c(O)c3c(c(C(=O)/C=C\c4ccccc4)c2O)OC(C)(C)C=C3)c1O	inactive	
Cc1cccc(Cn2cccc(C(=O)Nc3ccc4c(c3)OCCO4)c2=O)c1	inactive	
CC(C)Oc1ccc(NC(=O)c2cc3ccccc3o2)cc1	6.31 µM (active)	
CCOC(=O)c1ccc(N2C(=O)c3[nH]nc(-c4ccccc4)c3C2c2ccc(C(C)C)cc2)cc1 (stereo not given)	inactive	
Cn1cc(/C=C/c2nc3ccccc3c(=O)n2-c2ccccc2)c2ccccc21	inactive	
O=C(Nc1ccc(Cl)cc1C(=O)c1ccccc1)c1cc(Cl)cc(Cl)c1	inactive	
CC(C)Nc1nc(Cl)nc(NC(C)C)n1	inactive	
CC(C)(c1ccc(OC[C@@H]2CO2)cc1)c1ccc(OC[C@H]2CO2)cc1	12.6 µM (active)	
Cc1ccc(-n2c(/C=C/c3cccc(C(F)(F)F)c3)nc3ccccc3c2=O)cc1	inactive	
C=CC#N		-9.3% [at 1.84 µM]
Cc1ccc(Cl)cc1N1CCN(C(=O)C2CCC(CNS(=O)(=O)c3cccs3)CC2)CC1 (stereo not given)	inactive	
CCN1C[C@]2(COC)C(O)C[C@H](OC)[C@@]34C5C[C@]6(O)C(OC)C(O)[C@](OC(C)=O)(C5C6OC(=O)c5ccccc5)C(C(OC)C23)C14 (stereo not given in full)	inactive	
Cc1ccc(NC(=O)N(Cc2ccc3c(c2)OCO3)C2CCN(Cc3ccccc3)CC2)cc1F	inactive	
COc1ccc(NC(=O)Nc2cccc3cccnc23)cc1	12.6 µM (active)	
CC[C@@H]1CN2CC[C@@H]1C[C@H]2[C@H](O)c1ccnc2ccc(OC)cc12	inactive	
C[C@H](CCC(=O)O)[C@H]1CC[C@@H]2[C@H]3CC[C@H]4C[C@H](O)CC[C@@]4(C)[C@@H]3CC[C@@]21C		5.89% [at 9.22 µM]
Cc1nnc(NC(=O)c2cccn(Cc3cccc(F)c3)c2=O)s1	inactive	
N#Cc1c(Cl)c(Cl)c(Cl)c(C#N)c1Cl	3.98 µM (active)	
